# Measurements published in PubChem BioAssay (NCI).
# This is part of a sample that, as a whole, favours compounds with a hit. Of some 83,000 tested, about 20% had one in any assay.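 Negative percent growth values reflect cell death: -40 means 40% of the cells present at the start died, and -100 means all died.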 A number with no mark means an inactive call. The source made the active and inactive calls. How the source made its calls: active means growth percent below 10; inactive means the rest.
# Tests used:
# Test in all cases: NCI-60 one-dose screen, 48 h (100 = growth as untreated, 0 = no growth, -100 = all killed)
# Details in all cases: 10 µM unless noted
# SK-MEL-2 melanoma = test system: SK-MEL-2 melanoma
# EKVX NSCLC = test system: EKVX NSCLC
# SN12C renal = test system: SN12C renal
# UO-31 renal = test system: UO-31 renal
# TK-10 renal = test system: TK-10 renal
# ACHN renal = test system: ACHN renal
# CAKI-1 renal = test system: CAKI-1 renal
# A498 renal = test system: A498 renal
# CCRF-CEM leukemia = test system: CCRF-CEM leukemia
# MOLT-4 leukemia = test system: MOLT-4 leukemia
Structure (SMILES),growth (SK-MEL-2 melanoma),growth (EKVX NSCLC),growth (SN12C renal),growth (UO-31 renal),growth (TK-10 renal),growth (ACHN renal),growth (CAKI-1 renal),growth (A498 renal),growth (CCRF-CEM leukemia),growth (MOLT-4 leukemia)
Cc1ccc(Nc2cc(N)nc(N)n2)cc1Cl,103%,67.7%,104%,83.4%,111%,101%,81.6%,101%,96.6%,93.7%
Cc1cc(S(=O)(=O)/N=C(\N)n2nc(C)c(C)c2C)c(SCc2ccccc2)cc1Cl,-12.3% (active),38.9%,76.3%,23.8%,116%,71.2%,71.9%,85.1%,41.5%,46%
OCCn1cc(-c2nc(-c3c[nH]c4ncccc34)cs2)c2cc(F)ccc21,66.2%,37.2%,80.3%,39.4%,62.1%,65.8%,70.7%,23%,56%,54.5%
COCCNC(=O)Nc1ccc2nc(-c3cccs3)c(-c3cccs3)nc2c1,101%,87.9%,94.7%,74.4%,104%,89.3%,89.8%,33.7%,96.8%,85.9%
CCC(=C(c1ccc(OCCN2CCCCC2)cc1)c1ccc(OCCN2CCCCC2)cc1)c1ccc(Cl)cc1,-76.1% (active),-82.1% (active),-94.9% (active),-94.5% (active),-84.7% (active),-99.7% (active),-95.6% (active),-81.4% (active),-74.4% (active),-68.2% (active)
C=C(C)[C@@H]1CC[C@]2(C(=O)N3CCOCC3)CC[C@]3(C)[C@H](CC[C@@H]4[C@@]5(C)C/C(=C/c6ccncc6)C(=O)C(C)(C)[C@@H]5CC[C@]43C)[C@@H]12,72.2%,60.8%,62.6%,52.6%,91%,58.4%,56.8%,68.9%,31.7%,30.3%
COc1ccc(OC)c(-c2nc(SCC(=O)c3ccc(C#N)cc3)[nH]c(=O)c2C#N)c1,104%,105%,107%,76.9%,103%,97.7%,96.8%,106%,106%,103%
CC(C)(C)[Si](C)(C)OC1[C@@H](CNC(=O)NC(=O)NC(N)=O)O[C@@H](n2cnc3c(NC(=O)Nc4ccccc4)ncnc32)[C@H]1O[Si](C)(C)C(C)(C)C (stereo not given in full),94.8%,90.5%,74.6%,95.2%,88.9%,77.3%,101%,101%,71.4%,54.3%
C=C(C)[C@@H]1CCC[C@]2(COS(=O)(=O)c3ccc(C)cc3)CC[C@]3(C)[C@@H](CC[C@@H]4[C@@]5(C)CCCNC(C)(C)[C@@H]5CC[C@]43C)[C@@H]12,83.1%,9.77% (active),-94.4% (active),61%,43.2%,44.6%,-68.3% (active),81.3%,1.15% (active),-11.1% (active)
COc1ccc(C(=O)Nc2cccc(-c3cc(=O)c4c(OC)c(OC)c(OC)cc4o3)c2)cc1,61.3%,77.3%,50%,26.5%,76.7%,47%,57.4%,69.3%,27.5%,23.3%
O=C1Nc2ccccc2/C1=C/c1nc2ccccc2c(=O)[nH]1,103%,80.6%,89.5%,64.4%,181%,91.9%,84.2%,102%,55.8%,86%
O=C(Nc1cccc2ccccc12)NC1CC1,121%,109%,106%,88%,117%,101%,96.5%,112%,97.5%,92.6%
Cn1c(I)c(C#CCO[Si](C)(C)C(C)(C)C)c(=O)[nH]c1=O,69.2%,105%,114%,25.3%,92.7%,99.7%,103%,94.5%,5.42% (active),-22.9% (active)
COc1ccc(\C=N/N=C(N)/C(N)=N\N=C/c2ccc(OC)cc2)cc1,95.5%,95.6%,111%,89.1%,101%,100%,89.8%,96.3%,-48.3% (active),109%
CCOC(=O)C(=O)C(C(=O)OCC)c1ccccc1 (stereo not given),101%,103%,108%,87.7%,106%,105%,97.9%,107%,90.4%,90%
CN1CCc2nc3sc(C(N)=O)c(N)c3c(-c3cccs3)c2C1,27.3%,47.7%,29.1%,4.13% (active),43%,8.41% (active),38.8%,-1.55% (active),19.3%,62.1%
O=C(Nc1cccc(-c2ccc(N3CCOCC3)nn2)c1)Nc1cccc(C(F)(F)F)c1,70%,63.7%,66.6%,74.9%,70.6%,65.7%,87.9%,80.3%,26%,22.9%
CN(c1cc2ncc(=O)[nH]c2cc1NC(N)=NCc1ccc(Cl)cc1)C1CCCCC1,92.7%,82.6%,67.9%,91%,85.2%,98.3%,98.5%,80.5%,21.9%,35.5%
COC(=O)[C@]1(C)CCC[C@]2(C)[C@H]3C[C@H]4C(C(C)C)=C[C@]3(CC[C@H]21)[C@@H]1C(=O)CC[C@H](OCCC#N)[C@@H]14,86.6%,57.1%,93.5%,71.1%,94.8%,87.5%,68%,105%,81.5%,48.6%
COc1ccc(C(=O)/C=C/c2c(C(F)(F)F)nc3ccccn23)cc1OC,31.3%,8.13% (active),16.1%,25.9%,29.9%,-41.1% (active),-5.18% (active),65.8%,14.9%,7.14% (active)
COc1cc(-c2cncn2-c2ccc(-c3nc4ccc(F)cc4s3)cc2)ccc1F,37.7%,95.8%,94.7%,71.9%,92.1%,3.23% (active),25.7%,74.5%,81.5%,63.6%
CC/C=C\C[C@H](O)C/C=C1/C(=O)C=C[C@@H]1C/C=C\CCCC(=O)N(C)C,29%,22.9%,-9.16% (active),-81.3% (active),-6.21% (active),-85% (active),-9.48% (active),50.2%,0.876% (active),6.69% (active)
CCCCCCCCCCC(CN(CC)CC)C(O)c1ccccc1 (stereo not given),65.8%,41.8%,57.1%,24.4%,45.3%,31.6%,45.5%,56.4%,4.36% (active),-15.2% (active)
O=C(N(c1ccccc1)c1ccccc1)n1cc(I)c2nc(Cl)nc(Cl)c21,70.5%,71.1%,34.8%,54.4%,86.8%,57.9%,39.6%,67.9%,4.32% (active),2.48% (active)
